Reference: PubChem BioAssay (Tox21)
Values joined by “and” are separate entries in the source; they are usually repeats but may differ in a detail not shown here. Equal entries are not always repeated. Results filed as inconclusive are left out. A number with no mark means an inactive call. Active and inactive are the calls of the source. Calls follow the shape of the dose curve; as a rule, active = well fitted activation curve with a large enough effect in the repeat runs; inconclusive = weak or mixed curves; inactive = no such curve, though single readings can be large or run the other way.

Molecular target: Nuclear receptor subfamily 1 group I member 2 (Homo sapiens) (UniProt O75469)
Sequence (O75469 whole entry, looked up): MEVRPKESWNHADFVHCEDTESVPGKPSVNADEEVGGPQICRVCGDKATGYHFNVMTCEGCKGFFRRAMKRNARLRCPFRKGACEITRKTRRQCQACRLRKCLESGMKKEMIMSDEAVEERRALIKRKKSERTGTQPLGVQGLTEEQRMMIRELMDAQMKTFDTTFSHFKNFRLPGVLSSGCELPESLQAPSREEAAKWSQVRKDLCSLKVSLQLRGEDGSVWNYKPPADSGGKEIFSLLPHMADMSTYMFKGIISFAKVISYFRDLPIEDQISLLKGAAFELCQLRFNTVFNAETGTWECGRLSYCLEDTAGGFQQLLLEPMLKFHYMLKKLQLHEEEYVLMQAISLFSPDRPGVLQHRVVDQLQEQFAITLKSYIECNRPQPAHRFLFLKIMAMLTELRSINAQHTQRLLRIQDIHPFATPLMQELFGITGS
Experiment: Human pregnane X receptor (PXR) small molecule agonists, qHTS assay (AID 1346982); also: nearly all actives have a fitted effect of over 35% in size
Details: PXR-Luc HepG2, CYP3A4 luciferase reporter, 24 h; series mostly up to 92.4 µM; activation: at the top concentration
Source text: National Center for Advancing Translational Sciences [NCATS]
NIH Chemical Genomics Center [NCGC]
U.S. Environmental Protection Agency [EPA]
National Institutes of Environmental Health Sciences [NIEHS]
National Toxicology Program [NTP]
The human pregnane X receptor (hPXR) regulates the expression of several drug metabolizing enzymes and induction of these proteins is a major mechanism for developing drug resistance in cancer. One such key enzyme catalyzing the drug metabolism is cytochrome P450 3A4 (CYP3A4). Changes in CYP3A4 expression affect drug metabolism, thereby reducing the therapeutic efficacy and altering toxicological response to a drug and which finally causes adverse drug interaction. To screen Tox21 libraries for compounds that activate hPXR-mediated CYP3A4 gene expression, PXR-Luc HepG2 cells were used.
PXR-Luc HepG2 cells were dispensed at 2,000 per well in 5uL of assay medium containing 5% charcoal-stripped FBS into white solid bottom 1536-well plates (Corning Life Sciences, Corning, NY) using a Multidrop Combi (Thermo Scientific, Waltham, MA) dispenser. The assay plates were incubated at 37 C and 5% CO2 for 5hr, and then 23nL of compounds dissolved in DMSO and positive control were transferred using a Pintool station (Wako, San Diego, CA). The assay plates were incubated at 37C and 5% CO2 for 24hr. For luciferase read, 4uL of ONE-Glo reagent (Promega Corporation, Madison, WI) was added to each well of the assay plates using Flying Reagent Dispenser (FRD, Aurora Discovery, San Diego, CA) and incubated the assay plates at room temperature for 30min. The luminescence signal was quantified using a ViewLux plate reader (Perkin Elmer, Shelton, CT).
% is scaled to controls: 0 for no effect and ±100 for the full control effect; potency is read from the fitted curve at half-maximal effect.

| Structure (SMILES) | Potency | activation |
| --- | --- | --- |
| Cc1ccc2c(ccc3ccccc32)c1 | 54.6 µM (active) |  |
| O=C(O)Cn1c(C(=O)Nc2nc(-c3ccccc3Cl)cs2)cc2ccccc21 | 26.6 µM (active) |  |
| O=C(O)c1cn(C2CC2)c2cc(Cl)c(F)cc2c1=O |  | -7.08% [at 42.5 µM] |
| C=Cc1c(C)c2cc3[nH]c(cc4nc(cc5nc(cc1[nH]2)C(C)=C5CCC(=O)O)C(CCC(=O)O)=C4C)c(C)c3C=C |  | -3.21% [at 42.5 µM] |
| Cn1sccc1=O | 30.6 µM (active) and 61.1 µM (active) |  |
| Cc1ccc(C(=O)C(C)CN2CCCCC2)cc1 (stereo not given) |  | 11.6% [at 42.5 µM] |
| C=C(C)C(=O)OCCOc1ccccc1 |  | -9.56% |
| CCCCCC/C=C/C=O |  | -1.78% |
| CC(C)NCC(O)COc1ccc(CC(N)=O)cc1 (stereo not given) |  | 15.9% |
| CN1CCC(=C2c3ccccc3C=Cc3ccccc32)CC1 |  | 5.54% [at 42.5 µM] |
| CC(=O)c1c(C)c([N+](=O)[O-])c(C(C)(C)C)c([N+](=O)[O-])c1C | 48.6 µM (active) |  |
| O=C(O)Cc1sc(-c2ccccc2)nc1-c1ccc(Cl)cc1 |  | 4.2% [at 42.5 µM] |
| CCCCOc1ccc(CC(=O)NO)cc1 |  | 12.8% [at 42.5 µM] |
| CCCCC(CC)COCCCN (stereo not given) | 60.4 µM (active) |  |
| CCCC[C@H]1CN(CC2CCOCC2)C(=O)OC12CCN(C1(C)CCN(C(=O)c3c(C)ncnc3C)CC1)CC2 |  | 5.4% |
| O=CNc1ccccc1 |  | -41.4% |
| COc1ccc2[nH]c(S(=O)Cc3ncc(C)c(OC)c3C)nc2n1 (stereo not given) | 18.8 µM (active) |  |
| C=CC[N+]1([C@H]2C[C@H]3[C@@H]4CC[C@H]5C[C@H](OC(C)=O)[C@@H](N6CCCCC6)C[C@]5(C)[C@H]4CC[C@]3(C)[C@H]2OC(=O)CC)CCCCC1 |  | 14.3% [at 42.5 µM] |
| Cc1ncsc1CCO |  | 6.39% |
| CCCCCCCCCO |  | 1.46% |

| Structure (SMILES) | Potency | activation |
| --- | --- | --- |
| SC1CCCC1 |  | -12.3% |
| O=C(O)C(c1ccc(Cl)cc1)c1ccc(Cl)cc1 |  | -0.815% |
| COCCCCCCCCOCCC[Si](C)(O[Si](C)(C)C)O[Si](C)(C)C | 12.2 µM (active) |  |
| FC(F)(F)C(F)(F)C(F)(F)C(F)(F)C(F)(F)C(F)(F)CCI |  | -0.121% [at 42.5 µM] |
| CCCCCCc1ccc(N)cc1 | 30.6 µM (active) |  |
| Cc1cccc(OCCOc2cccc(C)c2)c1 | 18.3 µM (active) |  |
| CN(C(=O)CCCOc1ccc2[nH]c(=O)ccc2c1)C1CCCCC1 | 15 µM (active) |  |
| CCN(CC)CCc1nc(-c2ccccc2)no1 |  | 1.48% [at 42.5 µM] |
| CCOc1nc2cccc(C(=O)O)c2n1Cc1ccc(-c2ccccc2-c2nn[nH]n2)cc1 |  | 0.567% [at 42.5 µM] |
| Nc1nc(CC(=O)O)cs1 |  | 7.72% |
| C=C(C)C(=O)OCCN(C)C |  | 2.04% |
| C[C@H](CCC(=O)O)[C@H]1CC[C@H]2[C@@H]3[C@H](O)C[C@@H]4C[C@H](O)CC[C@]4(C)[C@H]3CC[C@]12C |  | -3.51% |
| O=C(Cl)c1ccc([N+](=O)[O-])cc1 | 5.35 µM (active) |  |
| COc1cc(C(C)(C)C)c(O)c(C(C)(C)C)c1 |  | -2.66% |
| CC(=O)Nc1ccc(/C=N/NC(N)=S)cc1 |  | 13% [at 42.5 µM] |
| N#Cc1cc2ccccc2c2ccccc12 | 61.4 µM (active) |  |
| CC(C)(C)c1cc(CCC(=O)OCC(COC(=O)CCc2cc(C(C)(C)C)c(O)c(C(C)(C)C)c2)(COC(=O)CCc2cc(C(C)(C)C)c(O)c(C(C)(C)C)c2)COC(=O)CCc2cc(C(C)(C)C)c(O)c(C(C)(C)C)c2)cc(C(C)(C)C)c1O |  | -1.53% [at 42.5 µM] |
| CNS(=O)(=O)Cc1ccc2[nH]cc(CCN(C)C)c2c1 |  | 6.03% [at 42.5 µM] |
| O=C(O)/C=C/c1cnc[nH]1 |  | 1.32% |
| CC1(C)CCC(C)(C)c2cc(NC(=O)c3ccc(C(=O)O)cc3)ccc21 |  | -1.13% [at 42.5 µM] |
